We go through eight compounds from PubChem BioAssay (NCATS).

Assay [1] concerns the target Calcium and integrin-binding protein 1 (Homo sapiens) (UniProt Q99828). The assay can be described thus: Primary qHTS for Identification of Calcium Integrin Binding Protein 1 (CIB1) Competitor (AID 1508620).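 Further: GST tagged CIB1 binding a fluorescein labelled alphaIIb integrin peptide tracer; top concentration of the series differs between compounds.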 Put shortly:
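Fluorescence polarization competition: GST-tagged CIB1 (1 uM final) preincubated with compound 15 min at room temperature, then FITC-labelled alphaIIb peptide (100 nM final) added. After 15 min at room temperature, polarization read at Ex 480/Em 540.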

Assay [2] is described as follows: Primary qHTS for inhibitors of nuclear receptor binding SET domain protein 2 (NSD2) in an isogenic RCH-ACV NSD2 p.E1099K mutant (9B) (AID 1645876). Further: nearly all actives have a fitted effect of over 70% in size. Further: potency means the concentration at half of the fitted maximal effect.
Assay [3] can be described thus: Primary qHTS for inhibitors of nuclear receptor binding SET domain protein 2 (NSD2) in an RCH-ACV wild type WT cells (2C) (AID 1645877). Further: nearly all actives have a fitted effect of over 70% in size. Further: potency means the concentration at half of the fitted maximal effect.

Inconclusive results are not listed. Values without a mark were called inactive. Calls of active or inactive are those of the source. The call rests on the fitted dose curve; in most records, active means well fitted curve in the direction sought with a large enough effect; inconclusive means small, poorly fitted or top-dose-only effect, or another doubt; inactive means no such curve, though single readings can be large; an effect the other way counts as inactive or inconclusive. Where a SMILES comes first, the peptide text is derived from it. [ ]: non-standard residue; d: D form. Hyp = O=C(O)[CH]1C[CH](O)CN1; Phe(ol) = N[CH](CO)Cc1ccccc1; Iva = CC[C](C)(N)C(=O)O; Aib = CC(C)(N)C(=O)O
On the % scale 0 is the no-effect control and ±100 the full control effect.

Sequence of Calcium and integrin-binding protein 1 (Homo sapiens) (Q99828 whole entry, looked up): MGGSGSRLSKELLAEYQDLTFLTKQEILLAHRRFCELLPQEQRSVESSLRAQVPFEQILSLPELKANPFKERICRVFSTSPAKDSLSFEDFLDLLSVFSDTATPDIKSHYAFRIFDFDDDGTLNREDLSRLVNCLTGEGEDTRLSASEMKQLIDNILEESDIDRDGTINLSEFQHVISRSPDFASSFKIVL

For `CC(=O)OC1CC(C)(C(=O)O)CC2C3=CC(=O)C4C5(C)CCC(OC6OC(C(=O)O)C(O)C(O)C6OC6OC(C(=O)O)C(O)C(O)C6O)C(C)(C)C5CCC4(C)C3(C)CCC12C` (centres undefined), the Potency result in assay [1] is “inactive”. In assay [2], the activity change, negative = viability loss is -3.77% [at 9.23 µM]. Besides, in assay [3], the activity change, negative = cell killing is -8.59% [at 9.23 µM].

Consider `C/C(=C\CO[C@@H]1O[C@H](CO[C@H]2OC[C@](O)(CO)[C@H]2O)[C@@H](O)[C@H](O)[C@H]1O)C(C)(C)O`, for which the Potency result in assay [1], in assay [2] and in assay [3] was “inactive” each time.

`COC1C=C(C)C(O)(CO)C2(C)CCCC(C)(C)C12` (centres undefined): the Potency entry in assay [1], in assay [2] and in assay [3] was “inactive” in each case.

In the case of `O=c1[nH]cnc2c([C@@H]3N[C@H](CO)[C@@H](O)[C@H]3O)c[nH]c12`, the Potency result in assay [1], in assay [2] and in assay [3] was “inactive” each time.

As for `COc1ccc(C2(N(C)C(=O)c3ccc(NC(=O)c4ccco4)cc3)CCOCC2)cc1`, the Potency entry in assay [1], in assay [2] and in assay [3] was “inactive” throughout.

Take `CC(C)C[C@@H]1NC(=O)[C@@H]2C[C@@]34C[C@@H]5[C@@]6(C)CCCC(C)(C)C6CC[C@@]5(C)N(c5ccccc53)[C@H]4N2C1=O` (some centres undefined): in assay [1], the Potency entry is “inactive”. Further, the figures for the Potency in assay [2] and in assay [3] were 3.55 µM (active) and 3.99 µM (active), respectively.

In the case of `COc1cc(CCO)ccc1O[C@@H]1O[C@H](CO)[C@@H](O)[C@H](O)[C@H]1O`, the Potency result in assay [1], in assay [2] and in assay [3] was “inactive” in each case.

For `CCC(C)(NC(=O)C(CCC(N)=O)NC(=O)C1CC(O)CN1C(=O)C(C)(C)NC(=O)C(C)(C)NC(=O)C(CC(C)C)NC(=O)CNC(=O)C(NC(=O)C(C)(C)NC(=O)C(C)(C)NC(=O)C(C)(C)NC(=O)C(Cc1ccccc1)NC(C)=O)C(C)C)C(=O)N1CC(O)CC1C(=O)NC(C)(C)C(=O)NC(CO)Cc1ccccc1` (centres undefined) (Ac-F[Aib][Aib][Aib]VGL[Aib][Aib][Hyp]Q[Iva][Hyp][Aib][Phe(ol)]; configuration not given here), in assay [1], the activity change, negative = inhibition is 1.74% [at 12.4 µM]. The activity change, negative = viability loss in assay [2] is -11.4% [at 9.23 µM]. Moreover, the activity change, negative = cell killing in assay [3] was -29.8% [at 9.23 µM].
